In the library only some 19% were active in any assay of this set; here they are far more common.
Lassa entry inh: blocks Lassa virus binding to or entry into cells; Potency, µM (series often up to 37.9 µM), actives largely listed as inhibitors; Lassa virus pseudotype entry inhibition, cell reporter; 1.2% of 300,000 active; calls by dose curve; tested in HEK293 cells; further: nearly all actives have a fitted effect of over 50% in size
Shiga toxin inh: Shiga toxin inhibition. Vero cells, Shiga toxin protein synthesis inhibition reporter. 9.2% of 290,000 active. inhibition, % at 38.7 µM; in the data active means inhibition mostly above about 28%, no sharp cut-off; inactive means mostly below about 43%
CHX counter: counter-screen hit for Shiga toxin inhibitors, cycloheximide | cell reporter, cycloheximide protein synthesis inhibition counterscreen | max response, % | 12% of 300,000 active; in the data active means max response mostly above about 13%, no sharp cut-off; inactive means mostly below about 14%; further: read at 38.3 µM for the half of the compounds with a filed dose
Pf growth 48h: P. falciparum growth inhibition at 48 hours (one generation). P. falciparum luciferase growth in erythrocytes, 48 h. Potency, µM (highest dose often 28.7 µM), usual class: inhibitors. 5.9% of 310,000 active. AID 504832
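Luminescence readout; reporter = integrated firefly luciferase in P. falciparum. RBC culture at 2% hematocrit, 0.1% parasitemia final, 37 C/5% CO2; decreased signal taken as growth inhibition.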
Marburg entry inh: blocks Marburg virus binding to or entry into cells | Marburg virus pseudotyped entry inhibition, cell reporter | Potency, µM (titrated, usually from 37.8 µM), usual class: inhibitors | 1.8% of 300,000 active | AID 540276; calls by dose curve; tested in HEK293 cells
Pf growth 96h: P. falciparum growth inhibition at 96 hours; P. falciparum luciferase reporter growth, 96 h; Potency, µM (doses to about 28.7 µM), actives largely listed as inhibitors; AID 504834; 6.9% of 320,000 active
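Parasite growth measured via integrated firefly luciferase reporter in P. falciparum. Infected erythrocytes at 2% hematocrit, 0.05% parasitemia final were treated 96 hours at 37 C under 5% CO2, and luminescence was read.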
Hits are given with their value; n = inactive; u = inconclusive; x = no result shown; [ ] = remark or other dose. Unless noted, the call rests on the fitted dose curve; in most records, active means well fitted inhibition curve with a large enough effect; inconclusive means small, poorly fitted or top-dose-only effect, or another doubt; inactive means no such curve, though single readings can be large or run the other way.

SMILES	Lassa entry inh	Shiga toxin inh	CHX counter	Pf growth 48h	Marburg entry inh	Pf growth 96h
COc1ccc(C(=O)NCCc2nnc3ccc(SCC(=O)NCc4ccc(F)cc4)nn23)cc1	n	n	n	n	n	n
CC(C)c1ccc(C(=O)NNC(=O)c2ccncc2)cc1	u	n	n	n	n	n
Cc1[nH]c2ccccc2c1C(c1ccncc1)N1CCCCC1 (stereo unspecified)	u	n	n	n	u	n[5.75 µM]
COc1cc(OC)c(OC)cc1CNCc1ccco1	u	n	n	n	n	n
Cc1ccc(S(=O)(=O)CCC(=O)NCCN2C(=O)S/C(=C/c3ccc(F)cc3)C2=O)cc1	n	n	15.9	n	u	n
CCOC(=O)C1=C(C)N=C2SCCC(=O)N2C1c1ccc(OC)cc1 (stereo unspecified)	x	n	n	n	x	n
COC(=O)CCCn1c(-c2ccc(C)cc2)c(C)n2c3c(=O)n(C)c(=O)n(C)c3nc12	u	x	x	x	n	x
CC(C)(C)CC(=O)Nc1ccc(Nc2ccccc2)cc1	n	46.6	23.1	n	n	n
CN(/N=C/c1ccc(Br)o1)C1=NS(=O)(=O)c2ccccc21	n	n	n	n	n	u
COc1ccc2[nH]cc(CCNC(=O)Cc3ccc(F)cc3)c2c1	x	n	n	n	x	u
Cc1ccsc1/C=C/C(=O)O	n	n	n	n	u	n
COc1ccc(-c2nnc(-c3cc4c(ccc5ccccc54)oc3=O)o2)cc1	n	n	n	n	n	n
COc1cc2c(cc1/C=C/[N+](=O)[O-])OCO2	u	n	n	u	u	n
CCCn1c(-c2ccc(OC)cc2)nc2c(=O)n(C)c(=O)[nH]c21	n	n	n	n	n	x
CCC(C)(C)n1nnnc1CN(Cc1cccs1)Cc1cc2cc(OC)ccc2[nH]c1=O	n	n	n	13µM	u	x
CC1(C)COC(=S)N1CCC#N	n	x	x	x	n	x
Cc1ccc(NC(=O)CSc2ncc3ccccn23)cc1C	x	130	39	n	x	n
O=C(N/N=C/c1cc2c(cc1[N+](=O)[O-])OCO2)c1cccnc1	n	n	n	u	n	n
CC(=O)Nc1ccc(SC[C@H](Cc2ccccc2)N2CCN(CCc3ccccc3)CCC2=O)cc1	x	n	n	8.28µM	x	2.94µM
CCOC(=O)c1c(C)oc2c1cc(NS(=O)(=O)c1ccc(C(=O)O)cc1)c1ccccc12	n	n	n	n	n	n
CCSc1nnc(NC(=O)C2C3CCC(C3)C2C(=O)O)s1 (stereo unspecified)	n	n	n	n	n	n
O=C(Cc1cccs1)Nc1ccc(NC(=O)c2ccco2)cc1	n	59.9	23.6	n	u	x
COc1cc(C(=O)N2CCCC(c3nc(-c4cccs4)no3)C2)cc(OC)c1OC (stereo unspecified)	n	n	n	n	n	n
O=C1c2ccccc2NC2(CCCCC2)N1c1ccc(O)cc1	n	n	14	n	n	n
Cc1ccc(NC(=O)Cn2c(=O)n(CCC(=O)N3CCc4ccccc4C3)c(=O)c3ccccc32)c(C)c1	n	x	x	x	n	x
SMILES	Lassa entry inh	Shiga toxin inh	CHX counter	Pf growth 48h	Marburg entry inh	Pf growth 96h
COc1cc(/C=N/NC(=O)CCC(=O)Nc2ccc(C)cc2)ccc1O	n	n	n	n	n	n
CCCc1cc(=O)n2[nH]c(C)nc2n1	n	n	n	n	n	x
CC1=C/C(=N\NC(=S)Nc2cccnc2)CC(C)(C)C1	n	n	n	u	n	2.94µM
Cc1ccc(C2C3=C(CC(C)(C)CC3=O)NC3=C2C(=O)c2ccccc23)cc1 (stereo unspecified)	u	n	n	5.2µM	u	1.9µM
S=C(NCCc1ccccc1)N1CCN(Cc2ccccc2)CC1	n	n	30.5	n	n	n
CN(C)/C=N/c1ncnc2c1cnn2-c1ccc(C(F)(F)F)cn1	n	77	41	n	u	n
Cc1cc(OC2CCCCC2)nc(NCc2ccccc2)n1	n	n	n	u	n	5.2µM
C=CCn1c(SCC(=O)N2CC(C)OC(C)C2)nnc1-c1ccncc1 (stereo unspecified)	x	x	x	n	x	n
COc1cc(C(=O)NC(c2ccccc2)c2ccccc2)cc(OC)c1OC	n	n	n	u	n	n
Cc1ccc(NC(=O)c2ccc(CSc3ccccn3)cc2)c(O)c1	x	n	n	1.47µM	x	3.7µM
Cc1ccc(N(Cc2cc(=O)[nH]c3ccccc23)C(=O)CCl)c(C)c1	u	n	n	9.28µM	u	6.57µM
Cc1ccc(C(=O)Nc2ccc(Cl)cn2)cc1S(=O)(=O)N1CCOCC1	n	60.5	35.3	n	n	n
Clc1ccc(CSc2cc3c(nn2)-c2ccccc2CC3)cc1	n	n	15	n	n	n
O=C(C1CCN(CCCc2ccccc2)CC1)N(CCc1ccccc1)Cc1ccccc1	11µM	n	n	u	u	n
COc1ccc(Br)c(-c2nc(CS(=O)(=O)c3ccc(F)cc3)no2)c1	x	37	20	n	x	n
COc1ccc(C(=O)N2CCN(C(=O)COc3ccc(C)cc3)CC2)cc1OC	n	x	x	x	x	x
COCc1n[nH]c(=S)n1-c1ccccc1	n	n	n	x	n	n
CCN(CCNC(=O)C1CCN(S(C)(=O)=O)CC1)c1ccccc1	n	n	n	n	n	4.7µM
Cn1ccnc1C(O)c1cc(C(C)(C)C)c(O)c(C(C)(C)C)c1 (stereo unspecified)	n	n	n	u	n	n
Cc1ccc2oc(=O)c(/C=C(\O)c3ccco3)nc2c1	n	n	17	u	n	u
COc1cc(NC(=O)c2ccco2)c(C(=O)OCC(=O)c2c[nH]c3ccccc23)cc1OC	n	n	n	4.1µM	n	2.3µM
CCC(C)Sc1cccc(-c2nc3ccc(C)cn3c2NC2CCCCC2)c1 (stereo unspecified)	x	x	x	8.3µM	x	13µM
Cn1c(SCc2ccc(Cl)cc2)nc(C(F)(F)F)cc1=O	n	n	n	n	u	n
O=C(OCC(=O)c1c[nH]c2ccccc12)c1ccc(Br)o1	n	111	26	n	n	x
CC(=O)Nc1nc(C)c(-c2csc(Nc3ccc(O)cc3)n2)s1	u	n	15	2.6µM	4.6µM	u
SMILES	Lassa entry inh	Shiga toxin inh	CHX counter	Pf growth 48h	Marburg entry inh	Pf growth 96h
CCOC(=O)N1CCN(C(=O)CSc2nnc(CNC(=O)c3c(F)cccc3Cl)o2)CC1	n	n	n	n	n	11.7µM
CC(=O)C(C)=O	n	x	x	x	u	x
CCOC(=O)C1(Cc2ccccc2C)CCCN(C(=O)c2sccc2C)C1 (stereo unspecified)	x	n	29.3	u	x	u
COCCCN(C(=O)c1ccco1)c1nc(-c2ccc(OC)cc2)cs1	u	n	13.4	n	u	u
O=C(COC(=O)Cc1ccccc1)Nc1ccc(SC(F)F)cc1	x	n	n	n	x	n
CC1(c2ccccc2Cl)NC(=O)N(CC(=O)NCCC2=CCCCC2)C1=O (stereo unspecified)	n	n	n	n	n	n
Cc1nnc(SCC(=O)NC(=O)Nc2ccc3c(c2)OCCO3)n1N	x	50	39	n	x	n
CCOC(=O)N1CCN(Cc2cc(=O)oc3cc4c(cc23)CCC4)CC1	n	n	n	u	n	4.7µM
O=C(CC(Nc1ccc(F)cc1)C(=O)O)c1ccccc1 (stereo unspecified)	u	41	37	n	n	x

Assay outcomes: PubChem BioAssay, National Center for Advancing Translational Sciences (NCATS)
